Screens deposited in PubChem by several laboratories.
GC-A act: GC-A stimulated cGMP production enhancers – HEK293 GC-A cells, cGMP TR-FRET, EC30 ANP, primary screen; activation, % at 10 µM; AID 1671463, 2021; 0% at EC30 ANP, 100% saturating ANP; 370,000 tested, 0.14% active; Atrial natriuretic peptide receptor 1 (Homo sapiens), P16066; in the data active = activation above about 40%
HDAC3 inh: HDAC3 deacetylase inhibitors, primary screen, biochemical, fluorescence, cell-free homogeneous; Histone deacetylase 3 (Homo sapiens), O15379; recombinant HDAC3, fluorogenic peptide/trypsin coupled; inhibition, % at 8.3 µM; 320,000 tested, 0.15% active; AID 2718, 2010; in the data active = inhibition above about 26%, passing the limit was not always enough; inconclusive = no clear call, values can overlap the other calls
Target sequence (O15379 whole entry, looked up): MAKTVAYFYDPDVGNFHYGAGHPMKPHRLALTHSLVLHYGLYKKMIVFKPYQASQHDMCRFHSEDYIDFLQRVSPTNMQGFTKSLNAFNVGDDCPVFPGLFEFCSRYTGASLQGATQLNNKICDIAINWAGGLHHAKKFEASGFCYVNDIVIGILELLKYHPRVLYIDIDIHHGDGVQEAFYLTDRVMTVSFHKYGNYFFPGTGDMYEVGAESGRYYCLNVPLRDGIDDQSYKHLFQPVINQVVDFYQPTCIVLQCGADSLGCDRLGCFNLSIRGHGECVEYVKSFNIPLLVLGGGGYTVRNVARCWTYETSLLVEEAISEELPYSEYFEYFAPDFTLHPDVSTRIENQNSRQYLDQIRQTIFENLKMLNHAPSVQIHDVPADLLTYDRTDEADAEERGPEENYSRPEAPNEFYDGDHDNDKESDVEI
NPR2 activator: human GC-B receptor activators, primary screen, HEK293 GC-B cells, cGMP TR-FRET, EC30 CNP; activation, % at 10 µM; Atrial natriuretic peptide receptor 2 (Homo sapiens), P20594; 370,000 tested, 0.11% active; 0% at EC30 CNP, 100% saturating CNP; AID 1920062, 2024;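 active = activation at 10 µM reaching about 35% in either raw or pattern-adjusted values, limit read from the data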
ALR inh: inhibitors of human ALR sulfhydryl oxidase, primary screen, biochemical, H2O2 detection, HRP-luminol luminescence, single point | FAD-linked sulfhydryl oxidase ALR (Homo sapiens), P55789 | purified ALR, DTT oxidation | inhibition, % (no concentration beside the values) | 290,000 tested, 3.8% active | AID 485317, 2010;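 active = mean replicate inhibition above about 79%, with every replicate also reaching it, limit read from the data; inconclusive = only one of the two criteria met; inactive = mean below limit and not every replicate reaching it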
Target sequence (P55789 whole entry, looked up): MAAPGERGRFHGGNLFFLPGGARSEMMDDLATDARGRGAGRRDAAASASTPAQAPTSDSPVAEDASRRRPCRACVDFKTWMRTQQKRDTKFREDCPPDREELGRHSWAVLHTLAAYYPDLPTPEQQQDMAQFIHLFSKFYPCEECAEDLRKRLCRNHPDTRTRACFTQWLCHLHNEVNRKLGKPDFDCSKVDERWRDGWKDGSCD
Starred values were filed as active, the others as inactive; ? = inconclusive; nt = not tested or not shown. Shown is part of a subset that was picked to be rich in hits.

SMILES	GC-A act	HDAC3 inh	NPR2 activator	ALR inh
O=C(Cc1ccccc1)NNC(=S)NC(=O)c1cccs1	-2.9	-2.2	2.0	97.0*
O=C(/C=C/c1ccccc1F)c1cccc([N+](=O)[O-])c1	4.2	-11.6	-2.5	9.0
O=C(NCc1ccco1)C1(S(=O)(=O)c2ccccc2)CC=CC1	1.4	-0.3	4.8	-6.9
O=C1CCCC2=C1C(c1ccc3c(c1)OCO3)c1c([nH]n(-c3ccccc3)c1=O)N2 (stereo not given)	-1.5	5.6	-1.4	56.3
CC(C)(C)C(=O)Cn1ncc(N2CCOCC2)c(Cl)c1=O	2.5	1.6	-1.3	-4.5
Cc1oc(-c2ccccc2Cl)nc1CS(=O)CC(=O)NCc1ccc(Cl)cc1 (stereo not given)	-6.0	3.5	-2.1	98.7*
S=c1[nH]nc(-c2cccnc2)n1/N=C/c1cccs1	-1.1	-3.1	-0.3	97.4*
Cc1ccc(-c2nc(CS(=O)(=O)CC(=O)N3CCCCCC3)c(C)o2)cc1	-1.3	1.4	-1.4	94.8*
Cc1cc(N2CCNC[C@H]2C)ccc1N1CCN(Cc2ccccc2)[C@H](C)C1	-0.3	nt	2.1	nt
COc1cc(C(=O)OCCN2CCCCC2)ccc1O	-4.8	2.8	3.3	50.1
S=C(NCC1CCCO1)Nc1cccc(Cl)c1 (stereo not given)	1.7	3.2	1.5	-6.2
O=C(C1CCN(S(=O)(=O)c2cccc3cccnc23)CC1)N1CCN(C2CCCC2)CC1	2.2	2.4	-3.2	82.2*
CC(C)(C)CNC(=O)c1cccc2c1C(=O)c1ccc(-c3cc4ccccc4o3)cc1S2(=O)=O	3.2	-3.1	12.9	35.1
Cn1c(C2CCCCC2)nc2cc(N)ccc21	-4.5	-16.5	-3.8	88.7*
COc1cc(N)ccc1Cc1ccc(N)cc1OC	-2.1	-2.3	3.4	96.6*
O=C(CSCc1ccccc1Cl)N/N=C/c1ccco1	1.3	-1.1	3.5	-2.9
Cc1oc(-c2cccs2)nc1CS(=O)CC(=O)NC1CCCCCC1 (stereo not given)	-1.0	-0.5	-1.4	98.6*
O=c1[nH]nnc2cc(Cl)ccc12	-0.5	nt	-8.3	nt
CC(=O)c1c(C)nn(C(=O)c2cccs2)c1C	3.6	40.9*	-1.9	-22.1
O=C(CSc1nnc(CNC(=O)c2cccs2)o1)Nc1ccccc1	1.5	-2.0	0.9	-7.1
c1ccc(CN2C3=NCCN3c3ccccc32)cc1	-1.5	4.2	-1.0	95.7*
O=C(OCC(=O)N1CCc2ccccc21)[C@@H]1CC(O)CN1S(=O)(=O)c1ccc(Cl)cc1 (stereo not given in full)	-1.2	-1.6	-7.7	-7.7
C(=N\N(Cc1ccccc1)c1ccccc1)/c1cccnc1	6.1	15.5	2.0	-16.5
Cc1oc(-c2ccccc2F)nc1CS(=O)CC(=O)NCc1ccccn1 (stereo not given)	7.5	3.1	-0.7	99.2*
CN1C(=O)/C(=C\C=C2/CCCN2C)N(C)C1=S	-19.0	8.7	-3.4	59.1
SMILES	GC-A act	HDAC3 inh	NPR2 activator	ALR inh
O=c1cc(CO)oc(CN2CCN(c3cccc(C(F)(F)F)c3)CC2)c1O	-6.9	-0.7	-5.4	?
CCOC(=O)c1c(C)[nH]c(C)c1S(=O)(=O)NCC(=O)Nc1ccccn1	-1.6	?	0.9	-3.7
COc1cc(C(=O)N/N=C/c2ccc3c(c2)c2ccccc2n3C)ccc1O	-13.6	-2.4	-15.6	99.5*
NCCCCCc1nnc(SCc2ccc(Cl)cc2Cl)o1	6.7	13.5	-10.9	99.3*
N#Cc1c2c(c(Nc3ccccc3)n3c1nc1ccccc13)CCC2	54.0*	-17.5	8.3	1.3
OCCN1CCN(CCCN2c3ccccc3Sc3ccc(Cl)cc32)CC1	-33.6	-2.2	-21.5	98.5*
COc1ccccc1/C=C1\SC(=S)N(NS(=O)(=O)c2ccccc2)C1=O	1.9	4.5	-1.5	0.2
O=C(C1CCC(CNc2c(N3CCOCC3)c(=O)c2=O)CC1)N1CCN(c2ccccc2)CC1 (stereo not given)	1.3	-0.4	0.7	87.5*
CC1=C(C(=O)OCCOC(C)C)C(c2cccnc2)C2=C(CCCC2=O)N1 (stereo not given)	-2.4	-8.2	0.1	-11.6
CCOC(=O)c1[nH]c(C)c(C(=O)N2CCN(c3ccccc3)CC2)c1C	0.5	-10.7	5.2	98.4*
CC(C)c1nc2cc(C(=O)N3CCN(c4cnccn4)CC3)ccc2o1	1.0	1.1	-1.9	6.6
CC(C)(C)c1nnc(NS(=O)(=O)c2cc(Cl)ccc2Cl)s1	4.0	11.8	3.3	4.9
COc1ccc(C(=O)CCN2CCCC(C)C2)cc1 (stereo not given)	32.5	-1.5	-17.7	8.2
Cn1c(CN2CCN(c3ccc(Cl)cc3)CC2)nc2ccccc21	-3.5	-2.1	-0.6	2.7
Cc1ccn2c(=O)nc(SCC(=O)Nc3ccc4c(c3)OCCO4)nc2c1	-2.1	3.3	-0.3	97.0*
COc1ccc(-c2nc(=S)[nH][nH]2)cc1OC	0.4	5.8	0.5	100.1*
Cc1cccc(-n2c(O)c(C=Nc3ccc(O)cc3)c3ccccc3c2=O)n1	-12.0	6.8	-3.6	99.3*
O=C(CSc1nc(Cc2ccccc2)nc2ccccc12)c1ccc2c(c1)OCCO2	6.2	5.6	1.1	99.0*
O=C(N/N=C/c1cccn1-c1cccc(C(=O)O)c1)Nc1ccccc1	0.2	6.7	-3.3	97.2*
CCc1nc(SCC(=O)NNC(=O)c2ccc(OC)cc2)c2ccccc2n1	3.1	-0.7	-5.3	-3.6
C/C(=N\Nc1ccccn1)c1ccc(N2CCOCC2)cc1	2.7	0.0	-0.9	98.0*
COc1ccc(CCN(C)Cc2ccc(OCc3ccccc3)c(OC)c2)cc1OC	-4.0	3.3	-1.1	99.3*
COC(=O)[C@]12C=CCN1[C@@H](c1ccc(OC)c(OC)c1)c1c(c3ccccc3n1S(=O)(=O)c1ccc(C)cc1)C2	-3.4	nt	0.4	nt
CCn1c(N)c(C(N)=O)sc1=S	0.6	-5.7	4.3	97.6*
COc1ccc(/C=C/c2cc(=O)c3cc(Cl)ccc3o2)cc1	-3.7	-3.1	-1.1	97.0*
SMILES	GC-A act	HDAC3 inh	NPR2 activator	ALR inh
Cc1ccc([N+](=O)[O-])cc1N=Nc1c(C)[nH]n(C(N)=S)c1=O	3.9	20.9	0.0	98.0*
Cc1ccc(Cl)cc1N1CCN(C(=O)CCS(=O)(=O)c2ccc3c(c2)NC(=O)CO3)CC1	-7.3	-5.3	-0.9	1.6
Cc1ccn2c(=O)nc(SCC(=O)c3ccc(Cl)cc3)nc2c1	-1.9	6.5	-3.2	92.6*
O=c1c2ccccc2sn1-c1cc(S(=O)(=O)N2CCOCC2)ccc1N1CCOCC1	1.8	17.7	7.3	32.5
O=C(COC(=O)CSc1ccc([N+](=O)[O-])cc1)NCc1cccs1	0.7	15.9	-7.5	48.7
COc1ccc(OC)c(CCNC(=O)CS(=O)(=O)Cc2nc(-c3ccc(C)cc3)oc2C)c1	-4.0	-10.8	-9.4	-7.6
CCOc1ccc(-n2cc(-c3ccc(OC)c(OC)c3)[nH]c2=S)cc1	-5.3	2.1	-7.8	-24.7
CC1(C)CC(=O)C/C(=N/Nc2nc3ccccc3s2)C1	-0.3	6.1	-0.3	nt
